Measurements: PubChem BioAssay (NCI)
About 79,000 compounds went through this panel and 15% of them were active in at least one assay; those are over-represented in the sample as a whole. Calls of active or inactive are those of the source. Rule as the data show it: active = growth inhibition above about 70%; inactive = the rest.

Tests used:
[1] = NCI Yeast Anticancer Drug Screen. Data for the rad52 strain (AID 147);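 also: 0% = growth of vehicle-treated control cultures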; conditions: S. cerevisiae rad52 mutant growth inhibition, hits give high values
In short: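 Measured: yeast growth inhibition. System: strain with a defined DNA damage repair alteration. Reference: vehicle-treated control cultures.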

[2] = NCI Yeast Anticancer Drug Screen. Data for the wt1 strain (AID 149);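 also: 0% = growth of vehicle-treated wt1 cultures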; conditions: S. cerevisiae wt1 strain (SPY 50644) growth inhibition, hits give high values
In short: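 wt1 strain grown with compound or vehicle; inhibition taken from the growth difference.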

[3] = NCI Yeast Anticancer Drug Screen. Data for the rad50EPP+ strain (AID 151);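 also: 0% = growth of vehicle-treated control cultures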; conditions: S. cerevisiae rad50 mutant strain, hits give high values
In short: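 One strain with a rad50 alteration (rad50EPP+) was compound-treated, its growth then compared to that of vehicle controls.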

[4] = NCI Yeast Anticancer Drug Screen. Data for the rad50 strain (AID 155);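 also: 0% = growth of vehicle-only cultures of the same strain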; conditions: S. cerevisiae rad50 strain growth inhibition, hits give high values
In short: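 DNA repair mutant yeast, compound exposure, growth read-out; inhibition is taken relative to vehicle.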

[5] = NCI Yeast Anticancer Drug Screen. Data for the mec2-1 strain (AID 157); conditions: S. cerevisiae mec2-1 strain, hits give high values
In short: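 Test agents were screened against the mec2-1 yeast strain, with defined DNA repair or cell cycle alteration. Growth was scored as inhibition against vehicle-only controls.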

[6] = NCI Yeast Anticancer Drug Screen. Data for the rad14 strain (AID 159);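 also: 0% = growth of vehicle-treated control cultures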; conditions: S. cerevisiae rad14 strain growth inhibition, hits give high values
In short: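 DNA repair-defective yeast, compound-exposed; % growth inhibition derived by comparison with vehicle-treated controls.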

[7] = NCI Yeast Anticancer Drug Screen. Data for the sgs1 mgt1 strain (AID 161);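 also: 0% = growth of cultures given vehicle only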; conditions: S. cerevisiae sgs1 mgt1 strain, hits give high values
In short: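 Genetically altered yeast, compound exposure, growth inhibition relative to vehicle.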

[8] = NCI Yeast Anticancer Drug Screen. Data for the CLN2oe strain (AID 163);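 also: 0% = growth of vehicle-only control cultures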; conditions: S. cerevisiae CLN2oe strain, hits give high values
In short: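 Here, growth inhibition in a cell-cycle-altered yeast strain after compound exposure was quantified against vehicle control growth.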

[9] = NCI Yeast Anticancer Drug Screen. Data for the cln2 rad14 strain (AID 165);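 also: 0% = growth equal to vehicle treated cultures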; conditions: S. cerevisiae cln2 rad14 strain, hits give high values
In short: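 Growth of compound-exposed yeast (cln2 rad14 genotype) measured and expressed as inhibition relative to vehicle.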

[10] = NCI Yeast Anticancer Drug Screen. Data for the bub3 strain (AID 167); conditions: S. cerevisiae bub3 mutant strain, hits give high values
In short: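 In this screen, a yeast mutant lacking normal mitotic checkpoint function is challenged with compound. Relative growth versus vehicle gives the inhibition value.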

[11] = NCI Yeast Anticancer Drug Screen. Data for the wt2 strain (AID 169);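 also: 0% = growth of vehicle-treated yeast cultures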; conditions: S. cerevisiae wt2 strain growth inhibition, hits give high values
In short: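 Genetically defined yeast strains from a DNA-repair/cell-cycle panel were used. Compound-exposed yeast growth was measured, and the inhibition was calculated relative to vehicle treatment.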

[12] = NCI Yeast Anticancer Drug Screen. Data for the mlh1 strain (AID 171);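 also: 0% = growth of vehicle-treated control cultures of the same strain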; conditions: S. cerevisiae mlh1 strain growth inhibition, hits give high values
In short: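 Here the genetically defined yeast mutant is grown with each compound, and the extent to which its growth falls below that of vehicle-exposed cells is reported.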

[13] = NCI Yeast Anticancer Drug Screen. Data for the sgs1 strain (AID 173);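 also: 0% = growth of vehicle-only control cultures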; conditions: S. cerevisiae sgs1 mutant, hits give high values
In short: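 Relative growth inhibition, referenced to vehicle, was determined in a yeast strain with a defined alteration affecting DNA damage repair or cell cycle control after compound exposure.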

[14] = NCI Yeast Anticancer Drug Screen. Data for the mlh1 rad18 strain (AID 175); conditions: S. cerevisiae mlh1 rad18 strain growth inhibition, hits give high values
In short: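 In this whole-cell yeast screen, a strain with altered DNA damage repair is challenged with compound, and its growth is measured against matched vehicle-treated controls.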

[15] = NCI Yeast Anticancer Drug Screen. Data for the rad18 strain (AID 177); conditions: S. cerevisiae rad18 mutant growth inhibition, hits give high values
In short: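 Screen uses a yeast strain with a defined lesion in DNA damage repair; compound effect is read as loss of growth compared to untreated vehicle cultures.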

[16] = at 5.0 µM (retest, dose inferred, filed as 0.5)
[17] = at 50.0 µM (retest, dose inferred, filed as 5.0)

Measured: growth inhibition

COc1ccc(N2C(=O)CC(Cl)C2=O)cc1 (stereo unspecified)
inactive: [1]; at 1.2 µM -10% | [1]; at 3.7 µM -9% | [1]; at 11.0 µM 10% | [2]; at 1.2 µM -1% | [2]; at 3.7 µM 10% | [2]; at 11.0 µM 16% | [3]; at 1.2 µM -9% | [3]; at 3.7 µM -18% | [3]; at 11.0 µM 22% | [3]; at 33.0 µM 66% | [4]; at 1.2 µM -16% | [4]; at 3.7 µM -11% | [4]; [16] -128% | [4]; at 11.0 µM 15% | [5]; at 1.2 µM -7% | [5]; at 3.7 µM -5% | [5]; [16] -44% | [5]; at 11.0 µM -6% | [5]; at 33.0 µM 64% | [5]; [17] 36% | [6]; at 1.2 µM -6% | [6]; at 3.7 µM 1% | [6]; at 11.0 µM 13% | [7]; [16] -56% | [7]; [17] 59% | [8]; at 1.2 µM -12% | [8]; at 3.7 µM -12% | [8]; at 11.0 µM -12% | [8]; at 33.0 µM 0% | [9]; [16] -60% | [9]; [17] 8% | [10]; at 1.2 µM -15% | [10]; at 3.7 µM -8% | [10]; [16] -75% | [10]; at 11.0 µM 1% | [10]; [17] 69% | [11]; at 1.2 µM -4% | [11]; at 3.7 µM -1% | [11]; at 11.0 µM 37% | [12]; at 1.2 µM -14% | [12]; at 3.7 µM -10% | [12]; at 11.0 µM -10% | [12]; at 33.0 µM 40% | [13]; at 1.2 µM -3% | [13]; at 3.7 µM 0% | [13]; at 11.0 µM 24% | [14]; [16] -137% | [14]; [17] 32% | [15]; at 1.2 µM -12% | [15]; at 3.7 µM -10% | [15]; at 11.0 µM 1% | [15]; at 33.0 µM 38%
active: [1]; at 33.0 µM 80% | [1]; at 100.0 µM 99% | [2]; at 33.0 µM 70% | [2]; at 100.0 µM 100% | [3]; at 100.0 µM 99% | [4]; at 33.0 µM 79% | [4]; [17] 96% | [4]; at 50.0 µM 99.2% | [4]; at 100.0 µM 99% | [5]; at 50.0 µM 99.5% | [5]; at 100.0 µM 100% | [6]; at 33.0 µM 98% | [6]; at 100.0 µM 100% | [7]; at 50.0 µM 95.5% | [8]; at 100.0 µM 78% | [9]; at 50.0 µM 97% | [10]; at 33.0 µM 92% | [10]; at 50.0 µM 97.9% | [10]; at 100.0 µM 100% | [11]; at 33.0 µM 99% | [11]; at 100.0 µM 100% | [12]; at 100.0 µM 100% | [13]; at 33.0 µM 93% | [13]; at 100.0 µM 99% | [14]; at 50.0 µM 97.1% | [15]; at 100.0 µM 99%

CNc1nc(C)nc2c1cnn2-c1ccc([N+](=O)[O-])cc1
active: [4]; [17] 76% | [4]; at 50.0 µM 79.2% | [4]; at 100.0 µM 88% | [7]; [17] 83% | [13]; at 100.0 µM 80% | [14]; [17] 91% | [15]; at 33.0 µM 89% | [15]; at 100.0 µM 92%
inactive: [1]; at 1.2 µM -1% | [1]; at 3.7 µM -6% | [1]; at 11.0 µM 10% | [1]; at 33.0 µM 26% | [1]; at 100.0 µM 41% | [2]; at 1.2 µM 3% | [2]; at 3.7 µM 1% | [2]; at 11.0 µM 13% | [2]; at 33.0 µM 12% | [2]; at 100.0 µM 15% | [3]; at 1.2 µM 11% | [3]; at 3.7 µM 17% | [3]; at 11.0 µM 42% | [3]; at 33.0 µM 63% | [3]; at 100.0 µM 69% | [4]; at 1.2 µM -2% | [4]; at 3.7 µM -5% | [4]; [16] 1% | [4]; at 11.0 µM 16% | [4]; at 33.0 µM 68% | [5]; at 1.2 µM 0% | [5]; at 3.7 µM 0% | [5]; [16] -2% | [5]; at 11.0 µM 2% | [5]; at 33.0 µM -1% | [5]; [17] 31% | [5]; at 50.0 µM -1.35% | [5]; at 100.0 µM -2% | [6]; at 1.2 µM 11% | [6]; at 3.7 µM 2% | [6]; at 11.0 µM 22% | [6]; at 33.0 µM 24% | [6]; at 100.0 µM 25% | [7]; [16] 2% | [7]; at 50.0 µM 69.7% | [8]; at 1.2 µM -6% | [8]; at 3.7 µM -5% | [8]; at 11.0 µM -5% | [8]; at 33.0 µM -6% | [8]; at 100.0 µM -8% | [9]; [16] -4% | [9]; [17] 30% | [9]; at 50.0 µM 2% | [10]; at 1.2 µM -5% | [10]; at 3.7 µM -2% | [10]; [16] -2% | [10]; at 11.0 µM -12% | [10]; at 33.0 µM -12% | [10]; [17] 2% | [10]; at 50.0 µM -13.3% | [10]; at 100.0 µM -14% | [11]; at 1.2 µM -4% | [11]; at 3.7 µM 9% | [11]; at 11.0 µM 13% | [11]; at 33.0 µM 24% | [11]; at 100.0 µM 16% | [12]; at 1.2 µM -5% | [12]; at 3.7 µM -1% | [12]; at 11.0 µM 0% | [12]; at 33.0 µM -1% | [12]; at 100.0 µM -1% | [13]; at 1.2 µM 5% | [13]; at 3.7 µM 4% | [13]; at 11.0 µM 44% | [13]; at 33.0 µM 69% | [14]; [16] -8% | [14]; at 50.0 µM 57.5% | [15]; at 1.2 µM -1% | [15]; at 3.7 µM 16% | [15]; at 11.0 µM 49%

CCc1[nH]nc(C(N)=O)c1N=NN(C)C
active: [1]; at 33.0 µM 97% | [1]; at 100.0 µM 97% | [3]; at 100.0 µM 95% | [4]; at 33.0 µM 90% | [4]; [17] 85% | [4]; at 50.0 µM 90.1% | [4]; at 100.0 µM 97% | [5]; at 100.0 µM 94%
inactive: [1]; at 1.2 µM 3% | [1]; at 3.7 µM 20% | [1]; at 11.0 µM 66% | [2]; at 1.2 µM -6% | [2]; at 3.7 µM -4% | [2]; at 11.0 µM -7% | [2]; at 33.0 µM -5% | [2]; at 100.0 µM 1% | [3]; at 1.2 µM 0% | [3]; at 3.7 µM 12% | [3]; at 11.0 µM 27% | [3]; at 33.0 µM 69% | [4]; at 1.2 µM -4% | [4]; at 3.7 µM 5% | [4]; [16] -118% | [4]; at 11.0 µM 49% | [5]; at 1.2 µM 3% | [5]; at 3.7 µM -1% | [5]; [16] -46% | [5]; at 11.0 µM 7% | [5]; at 33.0 µM 25% | [5]; [17] 11% | [5]; at 50.0 µM 17.7% | [6]; at 1.2 µM -1% | [6]; at 3.7 µM -3% | [6]; at 11.0 µM 3% | [6]; at 33.0 µM 13% | [6]; at 100.0 µM 41% | [7]; [16] -57% | [7]; [17] 14% | [7]; at 50.0 µM 12.8% | [9]; [16] -53% | [9]; [17] -35% | [9]; at 50.0 µM 21.1% | [10]; at 1.2 µM -9% | [10]; at 3.7 µM -5% | [10]; [16] -66% | [10]; at 11.0 µM -3% | [10]; at 33.0 µM -6% | [10]; [17] -84% | [10]; at 50.0 µM -15.4% | [10]; at 100.0 µM 14% | [11]; at 1.2 µM -1% | [11]; at 3.7 µM 0% | [11]; at 11.0 µM -1% | [11]; at 33.0 µM 0% | [11]; at 100.0 µM 11% | [12]; at 1.2 µM 4% | [12]; at 3.7 µM -4% | [12]; at 11.0 µM -2% | [12]; at 33.0 µM 6% | [12]; at 100.0 µM 21%
